Screening data (PubChem)
A selection: hits, their analogues and other compounds. The true share with any hit is near 0.49%.
EPAC2 ag: agonists of human EPAC2 (RAPGEF4); AID 720711; Q8WZA2; Potency, µM (series often up to 154 µM), without a hit: at the top dose activation, hits mostly activators; 360,000 tested, 0.079% active; EPAC2 activation, biochemical qHTS; response scale: 100% = 6.5 mM cAMP response; also: nearly all actives have a fitted effect of over 50% in size
Target sequence (Q8WZA2 whole entry, looked up): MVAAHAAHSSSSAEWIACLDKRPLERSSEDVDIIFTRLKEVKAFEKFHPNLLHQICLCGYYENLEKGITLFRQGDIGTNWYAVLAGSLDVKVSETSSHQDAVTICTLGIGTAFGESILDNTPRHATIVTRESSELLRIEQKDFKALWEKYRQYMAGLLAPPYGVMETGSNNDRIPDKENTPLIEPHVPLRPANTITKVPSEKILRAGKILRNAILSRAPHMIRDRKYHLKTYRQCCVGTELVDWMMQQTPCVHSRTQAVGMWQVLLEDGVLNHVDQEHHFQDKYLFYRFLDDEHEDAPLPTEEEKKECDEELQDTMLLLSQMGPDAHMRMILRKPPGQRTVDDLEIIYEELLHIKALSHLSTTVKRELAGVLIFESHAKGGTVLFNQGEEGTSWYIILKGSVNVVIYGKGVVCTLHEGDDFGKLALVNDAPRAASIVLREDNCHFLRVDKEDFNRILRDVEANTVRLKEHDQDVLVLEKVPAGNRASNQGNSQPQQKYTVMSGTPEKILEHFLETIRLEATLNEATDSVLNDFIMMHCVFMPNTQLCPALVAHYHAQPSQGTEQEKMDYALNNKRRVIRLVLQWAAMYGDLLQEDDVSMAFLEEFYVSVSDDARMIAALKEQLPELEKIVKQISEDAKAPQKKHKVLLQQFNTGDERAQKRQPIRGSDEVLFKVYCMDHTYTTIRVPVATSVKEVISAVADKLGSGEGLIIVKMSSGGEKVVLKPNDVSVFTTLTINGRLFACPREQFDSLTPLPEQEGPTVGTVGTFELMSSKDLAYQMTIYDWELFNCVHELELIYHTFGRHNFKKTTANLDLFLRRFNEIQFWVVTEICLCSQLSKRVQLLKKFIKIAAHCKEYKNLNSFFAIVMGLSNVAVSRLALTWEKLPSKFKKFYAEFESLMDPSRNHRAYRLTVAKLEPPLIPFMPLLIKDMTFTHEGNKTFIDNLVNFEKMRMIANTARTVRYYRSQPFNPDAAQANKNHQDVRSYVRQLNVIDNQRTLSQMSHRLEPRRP
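Nucleotide exchange monitored as fluorescence drop when BODIPY-GDP leaves Rap1B. Reaction: 100 nM EPAC2, 250 nM RAP1B-BODIPY-GDP, 50 uM GDP, room temperature, kinetic read over 30 min. Activity expressed relative to 6.5 mM cAMP.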
EPAC1 antagonist: EPAC1 (human) antagonism; 360,000 tested, 0.14% active; EPAC1 GEF assay, Rap1b-BODIPY-GDP exchange fluorescence; Potency, µM (titrated, usually from 115 µM), for the others: top-dose activity change, negative = inhibition, actives largely listed as inhibitors; O95398;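 also: plate controls were vehicle for no effect and positive control for full effect; nearly all actives have a fitted effect of over 50% in size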
EPAC1 agonist: activates human EPAC1 exchange factor; 360,000 tested, 0.073% active; AID 720707; Potency, µM (top dose mostly 154 µM), without a hit: top-dose activation, usual class: activators; EPAC1 agonist qHTS, biochemical assay; response scale: 100% = response to 6.5 mM cAMP; also: nearly all actives have a fitted effect of over 60% in size
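Read-out is the fluorescence drop as BODIPY-GDP leaves Rap1B (480 nm excitation, 540 nm emission), recorded every 5 minutes over 30 minutes. Reactions held 100 nM EPAC1, 250 nM Rap1B–BODIPY-GDP and 50 uM GDP, with 6.5 mM cAMP setting full activation.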
USP1 inh: inhibitors of human USP1/UAF1 deubiquitinase. O94782. recombinant USP1/UAF1, Ub-Rhodamine cleavage fluorescence. Potency, µM (highest dose often 57.1 µM), for inactives: at the top dose activity change, negative = inhibition, most hits filed as inhibitors. 390,000 tested, 0.23% active; also: % is scaled to controls: 0 for no effect and ±100 for the full control effect; nearly all actives have a fitted effect of over 60% in size
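In this screen, compounds sit with the deubiquitinase complex (1nM) for 15 min at room temperature before Ub-Rho is added at 150nM final. Fluorescence rise is then followed for 6 reads every 60 seconds.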
EPAC2 antag: blocks human EPAC2 exchange factor. Q8WZA2. EPAC2 GEF exchange of Rap1B-BODIPY-GDP, fluorescence. Potency, µM (series often up to 114 µM), for the others: at the top dose activity, negative = inhibition, most hits filed as inhibitors. 360,000 tested, 0.18% active. AID 720708; also: % is scaled to controls: 0 for no effect and ±100 for the full control effect; nearly all actives have a fitted effect of over 45% in size
* = called active by the depositor; i = inactive; ? = inconclusive; . = not tested or not shown. Calls follow the shape of the dose curve; as a rule, active = well fitted curve in the direction sought with a large enough effect; inconclusive = small, poorly fitted or top-dose-only effect, or another doubt; inactive = no such curve, though single readings can be large; an effect the other way counts as inactive or inconclusive. Potency is read from the fitted curve at half-maximal effect.

SMILES	EPAC2 ag	EPAC1 antagonist	EPAC1 agonist	USP1 inh	EPAC2 antag
Cc1ccc(C(C[N+](=O)[O-])c2c(-c3ccccc3O)[nH][nH]c2=O)cc1 (stereo not drawn)	-3.1%	-17.4%	-16.6%	?	11.2µM*
Cc1ccc(N2C(=O)c3cccc4c(N)ccc(c34)C2=O)c2cccnc12	100µM*	112.8%	?	25.1µM*	278.8%
COc1cc(/C=C(\C#N)C(=O)c2c[nH]c3ccccc23)cc(OC)c1O	17.9%	-21.2%	-0.5%	28.2µM*	-4.7%
O=C(NCCc1ccc(F)cc1)c1cccc2c1C(=O)c1ccc(N3CCC(Cc4ccccc4)CC3)cc1S2(=O)=O	-36.6%	94.0%	-133.8%	i	?
CC(C)(C)OC(=O)N1CCC(c2c(C(=O)N3CCN(c4ccccc4)CC3)cnn2-c2ccccc2)CC1	.	.	.	-7.3%	.
O=C(O)C1Nc2c(Cl)cc(Cl)c(Cl)c2C2C=CCC12 (stereo not drawn)	2.0%	?	9.6%	-17.3%	1.0%
COc1cccc(OC)c1OC(=O)/C=C/c1ccc(C)o1	13.7%	-12.8%	2.0%	?	56.2µM*
Cc1cc(C=C2C(=O)c3ccccc3C2=O)c(C)n1-c1ccc(Cl)cc1	-175.7%	0.0%	-7.7%	-8.6%	79.4µM*
COCCN=c1scc(-c2ccco2)n1/N=C/c1ccc(O)c(O)c1O	-2.5%	17.8µM*	5.3%	?	12.0%
CC(=O)c1ccc(Nc2cc(C)nc3c(C)cc(C)cc23)cc1	24.5%	0.6%	5.8%	-14.9%	-18.9%
COc1cccc(Nc2ccccc2C(=O)O)c1	1.9%	?	8.1%	-1.8%	-2.1%
NC(=O)c1ccc(N=C2C(=O)Nc3ccc([N+](=O)[O-])cc32)cc1	5.0%	?	3.3%	14.1µM*	?
CCOc1ccc(NC(=NCc2ccc3c(c2)OCO3)SC2CC(=O)N(c3ccc(OCC)cc3)C2=O)cc1 (stereo not drawn)	8.5%	-4.7%	-3.7%	-4.3%	-8.8%
Cc1ccc(S(=O)(=O)N2[C@@H](c3cccc(Cl)c3)C(C(=O)O)=CC[C@H]2c2ccc(C(C)C)cc2)cc1	-9.1%	56.2µM*	-15.7%	?	-27.6%
CCCCn1c(NC(=O)c2ccccc2Cl)c(C#N)c2nc3ccccc3nc21	-1.8%	?	-1.4%	14.1µM*	?
Cn1cccc1/C=C1\CC(C(C)(C)C)C/C(=C\c2cccn2C)C1=O (stereo not drawn)	-17.9%	7.3%	6.0%	11.2µM*	-27.8%
COc1cccc(CN2CC(O)=C(c3nc(-c4ccc(Cl)cc4)cs3)C2=N)c1	6.31µM*	2.3%	-14.4%	-12.4%	9.7%
O=[N+]([O-])c1cc(Cl)ccc1NCCc1ccccn1	-3.1%	-13.5%	-1.5%	-9.4%	56.2µM*
CCCC[C@@]1(C2CCCC2)Cc2cc(OCC(=O)O)c(Cl)c(Cl)c2C1=O	-2.8%	-20.2%	-10.6%	-27.7%	44.7µM*
Nc1c(Cl)ncnc1N/N=C/c1ccc(O)cc1	3.1%	?	-4.2%	-1.9%	28.2µM*
COc1ccccc1Cn1ccn(Cc2c(F)cccc2Cl)c(=O)c1=O	.	.	.	3.6%	.
[O-][n+]1cccc2cccc(O)c21	6.7%	1.2%	7.0%	-24.5%	9.1%
CCOc1cc(/C=C/C(=O)c2ccc(OC)c(CN3CCOCC3)c2)cc(Br)c1O	17.8%	17.0%	20.8%	35.5µM*	-8.9%
COC(=O)c1ccc(NC(=O)CCn2c(=O)oc3ccccc32)cc1	-2.0%	-21.6%	-17.3%	-18.3%	12.9%
O=C1C=CC(c2ccccc2)(c2ccccc2)CC1	11.6%	4.1%	1.3%	-7.9%	44.7µM*
SMILES	EPAC2 ag	EPAC1 antagonist	EPAC1 agonist	USP1 inh	EPAC2 antag
CCOC(=O)c1ccc(NCn2c(=O)oc3ccccc32)cc1	14.2%	2.9%	19.7%	25.1µM*	1.1%
COc1cccc2cc(/C(=N/O)c3ccccc3)oc12	22.9%	-18.9%	6.0%	0.4%	50.1µM*
Cc1cc(C)c(S(=O)(=O)Nc2cc(SCC(=O)O)c(O)c3ccccc23)cc1C	-2.7%	?	28.8%	?	-5.3%
COc1ccc(N2CCN(C(=O)c3c(C)oc4ncnc(N5CCCCC5)c34)CC2)cc1	.	.	.	1.0%	.
Oc1ccc(/C(Cc2ccc3ccccc3n2)=N\Nc2ccccc2)c(O)c1	22.7%	-26.7%	16.7%	?	-14.8%
COC(=O)c1sc(N2C(=O)C(=O)/C(=C(/O)c3ccccc3)C2c2ccco2)nc1C (stereo not drawn)	-3.8%	-3.2%	-3.6%	-11.3%	1.9%
COc1cccc(N2CCN(C(=O)c3cccc(NC(=O)c4nsc5ccccc45)c3)CC2)c1	.	.	.	-15.6%	.
CCCCOc1c(Br)cc(/C=N/O)cc1OCC	-2.5%	?	-10.4%	?	28.2µM*
NS(=O)(=O)c1ccc(NC(=O)Cc2c(F)cccc2Cl)cc1	-2.0%	-18.1%	1.0%	-3.3%	28.2µM*
Cc1csc(=O)n1CC(=O)OCC(=O)Nc1cc([N+](=O)[O-])ccc1Cl	11.3%	11.4%	3.3%	-3.3%	-4.9%
Cc1cc(C)c(S(=O)(=O)NCC(c2ccco2)S(=O)(=O)c2cccs2)c(C)c1 (stereo not drawn)	.	.	.	-26.7%	.
CCNc1ccc(Br)cc(C(=O)/C=C/c2ccc(Cl)cc2)c1=O	16.7%	11.7%	10.2%	31.6µM*	-2.4%
CC(C)O/C(=N/S(=O)(=O)c1ccc(Cl)cc1)c1ccccc1	14.2%	4.5%	1.6%	-24.2%	50.1µM*
Cc1cccc(NC(=O)c2ccc(-n3c(C)nnc3C)cc2)c1	.	.	.	-13.2%	.
Cc1nc(N2CCOCC2)c2c3c(sc2n1)CCC3	1.8%	2.7%	-7.5%	-6.8%	-14.4%
CCOC(=O)c1ccccc1NC(=O)c1sc2ncn(CC)c(=O)c2c1C	.	.	.	-20.4%	.
COc1ccc(C(C[N+](=O)[O-])c2c(C)[nH]n(-c3ccccc3)c2=O)cc1 (stereo not drawn)	-0.5%	-4.8%	19.0%	?	6.9%
CC1(C)Cc2c(sc(NC(=O)COc3cccc4ccccc34)c2C#N)C(C)(C)N1	7.8%	-17.4%	-5.4%	17.8µM*	15.1%
O=C1/C(=C\c2cccs2)Sc2ccc3ccccc3c21	0.9%	6.6%	10.5%	31.6µM*	-7.5%
Oc1ccccc1-c1nc(NCc2ccccc2)c2ccccc2n1	0.3%	?	-29.8%	0.2%	89.1µM*
O=C(CCC1CCCC1)Nc1ccc([N+](=O)[O-])cn1	-1.9%	103.1%	112µM*	-12.5%	9.5%
CCOC(=O)c1c(S(=O)(=O)N2CCC(C(=O)N3CCN(c4cc(C)ccc4C)CC3)CC2)c(C)n(C)c1C	.	.	.	-17.4%	.
O=C(c1ccc(Cl)cc1)C1C2C(=O)N(c3ccccc3)C(=O)C2C2CCCN21 (stereo not drawn)	1.3%	-3.7%	2.1%	-6.7%	8.5%
O=C(NNc1cc(N2CCOCC2)nc(N2CCOCC2)n1)c1ccc(Cl)c(Cl)c1	3.0%	7.1%	0.8%	-12.0%	-11.2%
Fc1ccc(C(Nc2ccccn2)c2c[nH]c3ccccc23)cc1 (stereo not drawn)	2.5%	-15.5%	9.7%	-11.7%	44.7µM*
